# Measured values reported in publication PMC5540273 (PLoS ONE, 2017).
# System: NEK3
# Details: concentration: 1 μM, replicates: in singlicate; n = 1
# 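Note: KINOMEscan kinase panel screen.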
row,Structure (SMILES),%Inh
1,O=C(O)C(F)(F)F.O=C(O)C(F)(F)F.O=c1[nH]ccc2nc(N[C@@H]3CCCNC3)nc(Nc3ccc(S(=O)(=O)N4CCOCC4)cc3)c12 [GSK2177277],89%
2,COc1cc(Nc2nccc(N3CCC(NC(=O)c4cc5ccccc5s4)C3)n2)cc(OC)c1OC (stereo not shown) [GSK1379760],11%
3,CN1CCN(Cc2cccc(-c3ccc4c(Nc5ccc(Oc6ccccc6)cc5)ccnc4c3)c2)CC1 [GW578342],3%
4,Fc1ccc(-c2ncn(C3CCNCC3)c2-c2ccnc(Oc3ccc(-c4ccccc4)cc3)n2)cc1 [SB-245391],13%
5,Cc1ccc(S(=O)(=O)Nc2ccc(Nc3nccc(Nc4cccc5[nH]ncc45)n3)cc2)cc1 [GSK581271],0%
6,COC(=O)Nc1nc2ccc(Oc3ccc(NC(=O)Nc4cc(C(F)(F)F)ccc4F)cc3)cc2n1C.Cl [GW692089],0%
7,O=C(Nc1n[nH]c2nc(-c3ccc(O)cc3)ccc12)C1CC1 [SB-710363],17%
8,CNC(=O)c1ccccc1Nc1nc(Nc2ccc(N3CCOCC3)cc2)ncc1Cl.Cl [GSK1576028],93.3%
9,Cl.NC(=O)c1cccc(Nc2nccc(Nc3ccc(Oc4c(Cl)cccc4Cl)c(Cl)c3)n2)c1 [GW659009],87%
10,COc1cc(Nc2nccc(-c3c(-c4cccc(NC(=O)c5c(F)cccc5F)c4)nn4ccccc34)n2)cc(OC)c1OC [GSK323521],0%
11,Cn1cc(-c2ccc3c(c2)CCN3C(=O)Cc2cccc(F)c2)c2c(N)ncnc21 [GSK2603358],11%
12,Cc1cccc(Nc2nc(N[C@H]3CCNC3)ncc2C(N)=O)c1.Cl [GSK2197149],7%
13,c1ccc(-c2n[nH]cc2Nc2ccnc3ccccc23)nc1 [GW694077],3%
14,CN(C)Cc1ccc(-c2ccc3c(Nc4ccc(Oc5ccccn5)cc4)ccnc3c2)o1 [GW567148],0%
15,CCS(=O)(=O)c1ccc(OC)c(Nc2nccc(-c3c(-c4cccc(NC(=O)c5c(F)cccc5F)c4)nn4ncccc34)n2)c1 [GSK326180],14%
16,COc1cccc(C2=C(Nc3ccc(Cl)c(C(=O)O)c3)C(=O)NC2=O)c1 [SB-390769],7%
17,COc1cccc(NC(=O)NC2CCN(c3ccnc(Nc4cc(OC)c(OC)c(OC)c4)n3)C2)c1 (stereo not shown) [GSK1379763],33%
18,Cc1ccc(C)c(NC(=O)NC2CCN(c3ccnc(Nc4ccc(F)cc4)n3)C2)c1 (stereo not shown) [GSK1379720],8%
19,Cc1ccc(F)c(C(=O)Nc2cccc(-c3nn4ccccc4c3-c3ccnc(Nc4cccc(F)c4)n3)c2)c1F [GSK361061],8%

row,Structure (SMILES),%Inh
1,Cc1occc1-c1ncc(OC[C@@H](N)Cc2c[nH]c3ccccc23)cc1-c1ccc2[nH]nc(C)c2c1.O=C(O)C(F)(F)F [GSK682037],0%
2,COc1ccc(Nc2nccc(N3CCC(NC(=O)Nc4cccc(OC)c4)C3)n2)cc1 (stereo not shown) [GSK1379742],0%
3,CC(=O)N1CCN(c2ccc(Nc3nccc(-c4sc(C(C)C)nc4-c4cccc(NS(=O)(=O)c5cccc(Cl)c5)c4)n3)cn2)CC1 [GSK1660437],0%
4,Nc1ncnc2c1nc(-c1ccccc1)n2-c1ccccc1 [SKF-97293],2%
5,O=C(NC1CCN(c2ccnc(Nc3ccc(F)cc3)n2)C1)c1cc2ccccc2s1 (stereo not shown) [GSK1379716],9%
6,COc1cccc(C(=O)Nc2cccc(Oc3ccc4nc(NC(=O)C5CC5)cn4n3)c2)c1,19%
7,Cl.Cl.NCC(C(=O)Nc1cc(Br)c(-c2ccnc3[nH]ccc23)s1)c1ccccc1 (stereo not shown) [GSK1269851],18%
8,Cn1cc(-c2ccc3c(c2)CCN3C(=O)Cc2cccc(Cl)c2)c2c(N)ncnc21 [GSK2606590],1%
9,COc1cc(Nc2ncc3c(C)nc(-c4cc5ccccc5[nH]4)n3n2)cc(OC)c1OC [GW869516],89%
10,O=C(Nc1cccc(-c2nn3ccccc3c2-c2ccnc(Nc3cccc(F)c3)n2)c1)c1c(F)ccc(F)c1Cl [GSK357952],0%
11,C[C@@H](Oc1cc(-n2cnc3cc(-c4ccnc(NCCS(C)(=O)=O)c4)ccc32)sc1C(N)=O)c1ccccc1Cl [GSK907232],3%
12,COc1cccc(-c2ccc3c(NC(=O)C4CC4)n[nH]c3n2)c1 [SB-710903],18%
13,Cc1ccc(C(=O)N2CC[C@@H](O)C2)cc1-n1c(C)cc(OCc2ccc(F)cc2F)c(Br)c1=O,31%
14,Cl.c1ccc(-c2ccc3c(Nc4ccc5[nH]ccc5c4)ccnc3c2)nc1 [GW440138],9%
15,CCc1ccc(-c2ccc3c(c2)-c2c(cnn2C)S(=O)(=O)N3C)cc1,0%
16,COc1ccc(Nc2nccc(NCCNC(=O)c3cc4ccccc4s3)n2)cc1 [GSK1379896],0%
17,Nc1ncc(-c2ccc3nccc(-c4ccncc4)c3c2)cc1S(=O)(=O)N1CCOCC1 [GSK1627798],0%
18,O=C(Nc1n[nH]c2cc(-c3ccoc3)ccc12)C1CC1 [SB-738481],2%
